Results reported in PubChem BioAssay AID431 (Sanford-Burnham Center for Chemical Genomics, 2006).
Screen size: about 63,000 compounds; about 1,100 (1.7%) were called active.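 The calls were made as follows: active = compounds whose percent cytotoxicity in the single-dose primary screen, scaled between solvent and toxic-drug controls, exceeds 50; inactive = the rest.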 The list comes from a sample in which actives are over-represented; it also holds similar structures and randomly drawn compounds. Measured potencies and affinities stand elsewhere.

Test: viability loss of HPDE-C7K cells – cell-based, fluorescence, HTS, primary screen (AID 431);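 also: 0% = DMSO solvent wells and 100% = doxorubicin-treated wells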
Conditions: HPDE-C7K KRASV12 cells, Alamar Blue viability, 48 h; at 10 µM; active compounds read high

Row | Compound | cytotoxicity
1 | COc1cccc2c1C(=O)c1c(O)c3c(c(O)c1C2=O)C[C@@](O)(C(C)=O)C[C@@H]3O[C@H]1C[C@H](N)[C@H](O)[C@H](C)O1 | 106% (active)
2 | Cc1cccn2c(=O)c3cc(C(=O)N4c5ccccc5CC4C)n(C)c3nc12 (stereo not given) | 77.7% (active)
3 | O=C(O)CCS(=O)(=O)Cc1ccccc1F | 1.1% (inactive)
4 | CCCc1nnc(NC(=O)c2cccc(OC)c2)s1 | -25.2% (inactive)
5 | Cc1cc(NCCN2CCOCC2)n2ncc(-c3ccc(Cl)cc3)c2n1 | 17% (inactive)
6 | c1ccc(-c2nc(NCCCN3CCOCC3)c3ccccc3n2)cc1 | 5.9% (inactive)
7 | Cc1n[nH]c(C)c1S(=O)(=O)N1CCN(c2ccccn2)CC1 | 7.4% (inactive)
8 | O=c1[nH]c2ccc(Cl)cc2c(-c2ccccc2)c1N1CCOCC1 | 12.4% (inactive)
9 | CCN1CCN(C2CCN(C(C)=O)CC2)CC1 | 5.4% (inactive)
10 | CC(C)(C)NS(=O)(=O)c1ccc2nc(NC(=O)Cc3cccs3)sc2c1 | 73.1% (active)
11 | CCOC(=O)Cn1c(=O)oc2cc(S(=O)(=O)Nc3cc(Cl)ccc3OC)ccc21 | 0.7% (inactive)
12 | FC(F)(F)c1cccc(-c2ccc(-c3csnn3)o2)c1 | -13.4% (inactive)
13 | CCOC(=O)c1[nH]c(C)c(C(=O)NCC2CCCO2)c1C (stereo not given) | 5.6% (inactive)
14 | CSc1nc(SCC(=O)NCc2ccco2)c2c3c(sc2n1)CN(C)CC3 | 4.2% (inactive)
15 | Cc1cc(NC(=O)CN2CCN(c3ncccn3)CC2)no1 | -2.6% (inactive)
16 | Cn1cc(/C=N/n2cnc3sc4c(c3c2=O)CCCC4)c2ccccc21 | 7.8% (inactive)
17 | COc1ccc(N2CCN(C(=O)c3ccc(-n4nc(C)cc4C)cc3)CC2)cc1 | 2.6% (inactive)
18 | O=C(Cn1nnc(-c2ccccc2F)n1)Nc1ccc(S(=O)(=O)NC2CCCC2)cc1 | -26.3% (inactive)
19 | COc1ccc(C2C3=C(Nc4ncnn42)c2ccccc2CC3)cc1OC (stereo not given) | 50.3% (active)
20 | Nc1ncn(C(=O)c2ccco2)n1 | 4.4% (inactive)
21 | Cc1cc(C)nc(SCc2nnc(SCC(=O)N3CCOCC3)o2)n1 | 4.2% (inactive)
22 | Cc1cccc2sc(NC(=O)CNS(=O)(=O)c3ccc(Br)s3)nc12 | -11.6% (inactive)
23 | CC(Oc1ccc(Cl)cc1Cl)c1nc(-c2ccccn2)no1 (stereo not given) | 23.6% (inactive)
24 | O=c1c2ccccc2nc(SCc2ccccc2)n1Cc1ccco1 | -7% (inactive)

Row | Compound | cytotoxicity
25 | CC(C)CCn1c(NCCc2ccccc2)nc2c1c(=O)n(C)c(=O)n2C | 0.9% (inactive)
26 | COc1ccc(/C(O)=C2\C(=O)C(=O)N(c3cc(C)on3)C2c2ccccc2OC)cc1 (stereo not given) | 9.4% (inactive)
27 | CS(=O)(=O)N(CC(=O)NCc1ccc2c(c1)OCO2)Cc1ccc(Cl)cc1 | -14.6% (inactive)
28 | C=CCN1C(=O)c2ccccc2Sc2ccc(C(=O)N3CCN(C)CC3)cc21 | -13.7% (inactive)
29 | CC(=O)c1ccc(NC(=O)CSc2nnc(Cn3c(=O)sc4ccccc43)n2C)cc1 | -1.4% (inactive)
30 | CCN(CC)c1ccc2c(C)c(-c3ccc(N)cc3)c(=O)oc2c1 | 82.1% (active)
31 | Cc1ccc(N2C(=O)CSC23C(=O)Nc2ccccc23)cc1 (stereo not given) | -5.4% (inactive)
32 | CC(C)CC(=O)Nc1ccccc1N1CCCC1 | -13.9% (inactive)
33 | Cc1ccc(-n2c(Cc3cccn3C)nnc2SCC(=O)Nc2nnc(C)s2)cc1 | -0.8% (inactive)
34 | CN(C)c1ccc(-c2nn3c(-c4ccccc4Cl)nnc3s2)cc1 | 57.1% (active)
35 | COc1cc(S(=O)(=O)NCC2CCCO2)c(OC)cc1Cl (stereo not given) | -5.9% (inactive)
36 | COC(=O)c1c(NC(=O)c2cccs2)sc2c1CCC(C)C2 (stereo not given) | 5.5% (inactive)
37 | O=c1oc(-c2cccs2)nc2sc3c(c12)CCC3 | 33% (inactive)
38 | Cc1nnc(NC(=O)Nc2cccc(Cl)c2)s1 | 12.5% (inactive)
39 | Cc1cccc(NC(=O)c2oc3c(c2C)C(=O)CC(C)(C)C3)n1 | -12.7% (inactive)
40 | COc1ccc(Cl)cc1NS(=O)(=O)c1ccc(S(=O)(=O)N2CCCC2)cc1 | 19.4% (inactive)
41 | COc1ccc(-c2nc(-c3cccs3)c(-c3cccs3)[nH]2)cc1O | 76.5% (active)
42 | CCOC(=O)C1CCCN(c2c(NCc3ccco3)c(=O)c2=O)C1 (stereo not given) | 2.5% (inactive)
43 | COc1ccc(C(=O)Nc2nc(-c3cccs3)cs2)cc1 | 38% (inactive)
44 | O=C(CN1CCN(C(=O)c2ccco2)CC1)Nc1ccccc1-c1ccccc1 | 3% (inactive)
45 | COc1ccc(CN(CCCN2CCOCC2)C(=O)Nc2ccccc2)cc1OC | 13.2% (inactive)
46 | CC(=O)NC1CSCC1OC(C)=O (stereo not given) | -14.9% (inactive)
47 | COc1ccc(C(=O)CCN2CCCCCC2)cc1 | -7.8% (inactive)
48 | CCOC(=O)N1CCN(C(=O)c2cc(-c3ccc(OCC)cc3)nc3ccccc23)CC1 | 63.5% (active)

Row | Compound | cytotoxicity
49 | COc1ccc(Nc2nc3ccccc3nc2C)cc1 | 20% (inactive)
50 | CCCCCCSC1=C(C#N)C(c2ccc(C)o2)CC(=O)N1 (stereo not given) | -6.9% (inactive)
51 | CCC(c1nnnn1Cc1ccccc1)N1CCN(C(=O)c2ccco2)CC1 (stereo not given) | -1.7% (inactive)
52 | COc1ccc(-c2noc(COc3ccccc3OC)n2)cc1OC | -10.5% (inactive)
53 | COc1ccc(Cn2c(-c3ccco3)nc3oc4ccccc4c(=O)c3c2=O)cc1 | 8.5% (inactive)
54 | CSc1nc(-c2ccco2)cc(-c2ccccc2)c1C#N | 45% (inactive)
55 | CC(=O)C1=C(O)C(=O)N(Cc2ccco2)C1c1ccc(F)cc1 (stereo not given) | 8.7% (inactive)
56 | O=C(COc1ccccc1)N1CCN(c2ncnc3c2cnn3-c2ccccc2)CC1 | 5.3% (inactive)
57 | COc1ccc(-c2cc(=O)n(-c3nc4ccccc4[nH]3)[nH]2)cc1 | 10.5% (inactive)
58 | CSc1nnc(-c2nnc(SC)n2-c2ccccc2)n1-c1ccccc1 | -8.3% (inactive)
59 | O=C(Oc1ccc2ccccc2c1)c1ccco1 | 2.3% (inactive)
60 | CC1=Nn2c(nnc2-c2n[nH]c3c2CCC3)SC1 | -0.7% (inactive)
61 | COc1ccc(C2NC(=O)NC(C)=C2C(=O)Nc2cc(C)ccc2C)cc1OC (stereo not given) | 1.2% (inactive)
62 | O=C(CC1CCCCC1)c1c(O)c2ccccc2oc1=O | 59.2% (active)
63 | Cn1c(C(=O)Nc2ccc3c(c2)OCCO3)cc2c(=O)n(C)c3ccccc3c21 | 48.6% (inactive)
64 | CCN(CC)CCNc1nc(-c2ccco2)c2c(c1C#N)CC(C)(C)OC2 | -15.7% (inactive)
65 | CCN(C(=O)COc1ncnc2ccc(Br)cc12)C1CCS(=O)(=O)C1 (stereo not given) | -5.5% (inactive)
66 | CC1(C)CC(=O)c2cnn(-c3nc4ccccc4[nH]3)c2C1 | -19% (inactive)
67 | CCOC(=O)c1ccc(-n2c(N)c(C(=O)NCc3ccco3)sc2=S)cc1 | 10.8% (inactive)
68 | Clc1ccccc1CNc1ncnc2nc[nH]c12 | -10.1% (inactive)
69 | O=C(NCc1ccco1)c1cccc(NC(=O)c2ccccc2)c1 | 33.2% (inactive)
70 | COc1ccc(N(CC(=O)N2CCN(c3ccccc3)CC2)S(=O)(=O)c2c(C)noc2C)cc1 | -8.3% (inactive)
71 | CCN(CC(=O)NC1CCCCC1)S(=O)(=O)c1ccc(Cl)cc1 | -13.6% (inactive)
72 | COc1ccc(-c2nnc(Nc3nc4c(OC)cccc4s3)o2)cc1 | 59.3% (active)

Row | Compound | cytotoxicity
73 | COc1ccc(C2CC(c3c(O)cc(C)oc3=O)=NCCS2)c(OC)c1 (stereo not given) | 69.2% (active)
74 | Cc1cccc2cc(CN(CCCO)C(=O)Nc3ccccc3Cl)c(=O)[nH]c12 | -2.4% (inactive)
75 | CCCC(=O)Nc1cc(-c2nn(C)c(=O)c3ccccc23)ccc1N1CCCCC1 | -4.5% (inactive)
76 | Cn1c(CN2CCOCC2)nnc1SCC(=O)Nc1nccs1 | 1.8% (inactive)
77 | CCOC(=O)C1CCCN(c2nc3ccccc3nc2C(C#N)C(=O)OCCOC)C1 (stereo not given) | 53.1% (active)
78 | O=C(Nc1ccccc1C(=O)N1CCOCC1)c1ccco1 | 3.4% (inactive)
79 | O=C1CC(N2CCN(c3ccc(F)cc3)CC2)C(=O)N1Cc1cccs1 (stereo not given) | -7.6% (inactive)
80 | CC(C)CC(NC(=O)C1CCC(C)CC1)C(=O)Nc1ccccn1 (stereo not given) | -19.7% (inactive)
81 | O=C(Nc1ccncc1)c1ccccc1F | -14.5% (inactive)
82 | Cc1ccc(O)c(N=CC2=C(O)c3ccccc3C2=O)c1 | 52.6% (active)
83 | c1ccc2c3c([nH]c2c1)-c1[nH]ncc1CC3 | 50.2% (active)
84 | Fc1cccc(Cl)c1CSc1nnnn1-c1ccc2c(c1)OCO2 | 51.7% (active)
85 | O=C(Cc1ccc(Cl)cc1)Nc1ccc(-c2nnc(-c3ccco3)o2)cc1 | 4.4% (inactive)
86 | CCOc1cccc(C(=O)Nc2cccc(-c3nnc(-c4ccccc4)o3)c2)c1 | -9.8% (inactive)
87 | Cc1ccc(S(=O)(=O)N2CCCCC2)cc1C(=O)c1nccn1C | -13.8% (inactive)
88 | CCCOC(=O)CCCCC1SCC(NC(=O)OC)C1NC(=O)OC (stereo not given) | 5.4% (inactive)
89 | Cc1cc(-c2ccccc2)c(C#N)c(N)n1 | 12.6% (inactive)
90 | OC(COc1ccc(Cl)cc1)CN1C2=NCCCN2c2ccccc21 (stereo not given) | 6.4% (inactive)
91 | CC(=O)c1cccc(NC(=O)NC(C)c2ccncc2)c1 (stereo not given) | -4.4% (inactive)
92 | CCCCOc1ccc(C(=O)N2CCC(C)CC2)cc1 | -4.4% (inactive)
93 | O=C(NCc1ccccn1)C1CCC(=O)N1C1CCCC1 (stereo not given) | 2.2% (inactive)
94 | O=C(CC1SCCNC1=O)Nc1cc(Cl)cc(Cl)c1 (stereo not given) | -5.4% (inactive)
95 | CCn1c(Sc2nc(C)nc3scc(-c4cccs4)c23)n[nH]c1=O | -16.8% (inactive)
